The values below come from the supplement of paper PMC11732987, “Enantioselective OTUD7B fragment discovery through chemoproteomics screening and high-throughput optimisation” (Communications Chemistry, 2025).

Common to all, as to assay: log2 ratio of Biotin-Ahx-Ub-VS probe labelling (fragment/DMSO); higher = less target engagement (more negative = stronger competition), active = hit call of the paper (q ≤ 0.05, log2 ratio ≤ -1)
Settings in all cases: compound concentration: 200 uM; treatment time: 3 h

Test [1] addresses T1, USP42 (UniProt Q9H9J4).
T1 sequence (whole entry): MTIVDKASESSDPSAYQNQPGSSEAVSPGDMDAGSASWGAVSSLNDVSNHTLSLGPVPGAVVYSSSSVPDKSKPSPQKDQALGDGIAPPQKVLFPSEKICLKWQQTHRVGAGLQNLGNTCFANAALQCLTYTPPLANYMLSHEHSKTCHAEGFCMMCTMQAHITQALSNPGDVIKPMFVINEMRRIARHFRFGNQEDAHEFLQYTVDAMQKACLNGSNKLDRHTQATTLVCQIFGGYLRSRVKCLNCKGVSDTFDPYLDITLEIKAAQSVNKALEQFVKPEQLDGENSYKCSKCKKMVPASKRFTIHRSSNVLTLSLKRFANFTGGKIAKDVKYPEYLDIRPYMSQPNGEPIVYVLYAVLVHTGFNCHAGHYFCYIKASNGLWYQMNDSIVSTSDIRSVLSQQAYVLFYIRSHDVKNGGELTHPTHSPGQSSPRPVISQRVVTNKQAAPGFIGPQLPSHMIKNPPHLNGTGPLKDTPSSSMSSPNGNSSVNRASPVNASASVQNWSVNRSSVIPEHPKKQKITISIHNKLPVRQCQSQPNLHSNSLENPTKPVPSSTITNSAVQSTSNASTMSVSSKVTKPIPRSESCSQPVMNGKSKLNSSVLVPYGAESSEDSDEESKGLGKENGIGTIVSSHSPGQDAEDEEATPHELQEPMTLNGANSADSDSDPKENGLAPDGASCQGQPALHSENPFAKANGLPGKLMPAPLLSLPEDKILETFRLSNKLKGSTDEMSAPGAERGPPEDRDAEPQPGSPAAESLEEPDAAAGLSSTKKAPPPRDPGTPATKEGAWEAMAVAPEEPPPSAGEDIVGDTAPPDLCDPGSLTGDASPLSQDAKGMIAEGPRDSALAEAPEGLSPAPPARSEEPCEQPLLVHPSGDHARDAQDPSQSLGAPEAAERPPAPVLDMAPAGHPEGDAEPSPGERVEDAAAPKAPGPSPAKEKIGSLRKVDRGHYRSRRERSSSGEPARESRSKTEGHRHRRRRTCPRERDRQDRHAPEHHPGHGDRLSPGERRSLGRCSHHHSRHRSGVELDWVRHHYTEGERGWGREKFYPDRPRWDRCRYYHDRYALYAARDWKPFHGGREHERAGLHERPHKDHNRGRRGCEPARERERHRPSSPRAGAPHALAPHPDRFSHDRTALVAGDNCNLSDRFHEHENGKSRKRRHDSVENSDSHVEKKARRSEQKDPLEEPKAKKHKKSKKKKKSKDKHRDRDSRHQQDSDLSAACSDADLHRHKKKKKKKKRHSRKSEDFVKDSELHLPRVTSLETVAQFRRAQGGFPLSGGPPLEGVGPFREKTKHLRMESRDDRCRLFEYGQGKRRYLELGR
In a few lines: (§1)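 Labelled DUBs from HEK293T lysate were NeutrAvidin-enriched, digested with LysC and trypsin, and run by diaPASEF LC-MS/MS. Before that, each 495 µg sample in Tris/CHAPS/IGEPAL buffer with protease inhibitors was treated in triplicate with fragment at 200 µM or vehicle for 3 h, then with Biotin-Ahx-Ub-VS at 0.5 µM final for 1 h. Values are average log2 ratios of fragment over vehicle by unpaired t-test, based on global-median-normalised Spectronaut label-free quantities from proteins with ≥2 unique peptides.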

For test [2], the target named is USP46 (UniProt P62068). In outline:
as §1

Test [3] concerns the target T2, USP47 (UniProt Q96K76).
T2 sequence (whole entry): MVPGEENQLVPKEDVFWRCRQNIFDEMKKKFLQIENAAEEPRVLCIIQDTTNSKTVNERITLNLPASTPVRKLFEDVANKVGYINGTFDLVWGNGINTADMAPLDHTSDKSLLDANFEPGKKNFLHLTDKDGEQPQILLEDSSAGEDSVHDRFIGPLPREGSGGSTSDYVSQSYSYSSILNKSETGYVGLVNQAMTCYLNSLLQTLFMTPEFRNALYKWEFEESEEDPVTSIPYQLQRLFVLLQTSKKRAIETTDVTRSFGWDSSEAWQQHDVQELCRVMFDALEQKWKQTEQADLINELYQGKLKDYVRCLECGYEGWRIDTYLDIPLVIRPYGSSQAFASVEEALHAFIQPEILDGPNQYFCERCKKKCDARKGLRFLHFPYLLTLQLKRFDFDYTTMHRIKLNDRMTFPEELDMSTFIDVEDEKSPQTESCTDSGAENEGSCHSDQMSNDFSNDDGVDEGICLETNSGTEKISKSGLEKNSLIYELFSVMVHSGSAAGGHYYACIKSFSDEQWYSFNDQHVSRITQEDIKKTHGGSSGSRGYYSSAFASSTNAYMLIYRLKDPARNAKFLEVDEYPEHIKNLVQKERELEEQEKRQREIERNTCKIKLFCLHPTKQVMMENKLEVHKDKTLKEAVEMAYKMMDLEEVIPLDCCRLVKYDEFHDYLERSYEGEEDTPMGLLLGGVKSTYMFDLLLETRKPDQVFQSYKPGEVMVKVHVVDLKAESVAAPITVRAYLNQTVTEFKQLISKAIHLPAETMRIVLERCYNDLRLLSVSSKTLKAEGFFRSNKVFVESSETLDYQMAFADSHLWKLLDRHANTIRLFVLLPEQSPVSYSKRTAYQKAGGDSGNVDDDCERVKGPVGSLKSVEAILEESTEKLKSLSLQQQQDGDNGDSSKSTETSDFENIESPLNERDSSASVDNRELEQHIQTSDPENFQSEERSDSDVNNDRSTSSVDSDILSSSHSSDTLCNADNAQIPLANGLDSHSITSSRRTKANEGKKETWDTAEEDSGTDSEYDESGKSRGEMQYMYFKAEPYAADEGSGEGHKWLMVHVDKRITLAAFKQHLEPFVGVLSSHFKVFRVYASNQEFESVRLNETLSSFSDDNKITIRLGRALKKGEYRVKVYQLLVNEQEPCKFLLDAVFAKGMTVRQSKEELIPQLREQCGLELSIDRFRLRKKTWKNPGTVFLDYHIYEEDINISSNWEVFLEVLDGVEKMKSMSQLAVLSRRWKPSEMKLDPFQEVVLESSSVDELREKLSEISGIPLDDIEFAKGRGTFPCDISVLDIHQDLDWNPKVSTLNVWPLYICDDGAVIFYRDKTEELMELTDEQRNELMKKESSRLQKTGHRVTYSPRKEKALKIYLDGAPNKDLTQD
In outline:
as §1

The target of test [4] is T3, USP48 (UniProt Q86UV5).
T3 sequence (whole entry): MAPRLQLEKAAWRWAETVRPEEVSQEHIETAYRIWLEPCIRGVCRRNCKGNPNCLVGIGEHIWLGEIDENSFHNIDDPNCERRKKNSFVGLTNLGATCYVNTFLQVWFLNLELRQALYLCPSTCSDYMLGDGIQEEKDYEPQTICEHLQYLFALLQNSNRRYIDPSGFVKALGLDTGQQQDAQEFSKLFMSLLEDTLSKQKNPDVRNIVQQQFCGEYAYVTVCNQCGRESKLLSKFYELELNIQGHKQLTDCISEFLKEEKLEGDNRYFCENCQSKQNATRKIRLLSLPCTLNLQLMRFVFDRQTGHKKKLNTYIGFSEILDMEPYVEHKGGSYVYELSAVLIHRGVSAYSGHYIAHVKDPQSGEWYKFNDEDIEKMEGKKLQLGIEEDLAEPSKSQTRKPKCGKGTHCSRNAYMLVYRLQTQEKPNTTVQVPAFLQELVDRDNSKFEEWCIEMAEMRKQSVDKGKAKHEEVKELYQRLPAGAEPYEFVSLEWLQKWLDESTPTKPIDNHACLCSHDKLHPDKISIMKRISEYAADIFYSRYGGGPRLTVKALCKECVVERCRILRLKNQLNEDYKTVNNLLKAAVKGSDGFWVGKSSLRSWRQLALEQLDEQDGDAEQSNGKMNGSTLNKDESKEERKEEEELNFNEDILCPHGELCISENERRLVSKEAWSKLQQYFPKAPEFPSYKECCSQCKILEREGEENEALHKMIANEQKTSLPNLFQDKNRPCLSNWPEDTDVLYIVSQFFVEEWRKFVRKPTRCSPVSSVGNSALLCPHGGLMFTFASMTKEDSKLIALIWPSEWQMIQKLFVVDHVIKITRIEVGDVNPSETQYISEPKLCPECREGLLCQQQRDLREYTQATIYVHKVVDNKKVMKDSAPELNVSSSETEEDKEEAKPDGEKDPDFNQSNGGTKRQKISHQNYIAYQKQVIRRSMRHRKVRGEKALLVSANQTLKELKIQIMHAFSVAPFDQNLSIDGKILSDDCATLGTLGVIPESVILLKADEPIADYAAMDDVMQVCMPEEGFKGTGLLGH
In a few lines: as §1

Test [5] concerns the target T4, USP5 (UniProt P45974).
T4 sequence (whole entry): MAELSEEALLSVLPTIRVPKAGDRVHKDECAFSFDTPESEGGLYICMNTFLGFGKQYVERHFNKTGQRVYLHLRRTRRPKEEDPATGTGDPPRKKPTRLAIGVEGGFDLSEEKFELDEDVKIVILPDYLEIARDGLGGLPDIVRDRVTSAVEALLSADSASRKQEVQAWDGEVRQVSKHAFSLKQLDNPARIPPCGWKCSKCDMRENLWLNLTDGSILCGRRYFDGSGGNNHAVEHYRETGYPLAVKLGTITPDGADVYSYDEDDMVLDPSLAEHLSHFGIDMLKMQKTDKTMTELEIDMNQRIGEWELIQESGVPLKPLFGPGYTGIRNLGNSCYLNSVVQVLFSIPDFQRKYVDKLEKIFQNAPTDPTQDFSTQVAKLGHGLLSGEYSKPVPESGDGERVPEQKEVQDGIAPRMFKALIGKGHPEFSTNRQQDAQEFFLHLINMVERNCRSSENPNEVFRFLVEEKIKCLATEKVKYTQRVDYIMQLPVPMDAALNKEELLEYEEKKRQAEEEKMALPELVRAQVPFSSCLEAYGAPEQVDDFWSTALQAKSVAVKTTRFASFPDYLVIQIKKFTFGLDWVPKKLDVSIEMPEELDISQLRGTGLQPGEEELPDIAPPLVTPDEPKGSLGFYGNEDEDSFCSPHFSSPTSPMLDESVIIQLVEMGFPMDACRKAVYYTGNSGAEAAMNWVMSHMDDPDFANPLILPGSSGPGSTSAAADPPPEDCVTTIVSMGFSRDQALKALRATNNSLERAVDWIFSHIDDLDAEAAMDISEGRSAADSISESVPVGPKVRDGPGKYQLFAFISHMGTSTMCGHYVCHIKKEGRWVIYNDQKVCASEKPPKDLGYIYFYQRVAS
In a few lines: as §1

For test [6], the target named is USP54 (UniProt Q70EL1). In a few lines: as §1
Sequence of USP54 (Q70EL1 whole entry): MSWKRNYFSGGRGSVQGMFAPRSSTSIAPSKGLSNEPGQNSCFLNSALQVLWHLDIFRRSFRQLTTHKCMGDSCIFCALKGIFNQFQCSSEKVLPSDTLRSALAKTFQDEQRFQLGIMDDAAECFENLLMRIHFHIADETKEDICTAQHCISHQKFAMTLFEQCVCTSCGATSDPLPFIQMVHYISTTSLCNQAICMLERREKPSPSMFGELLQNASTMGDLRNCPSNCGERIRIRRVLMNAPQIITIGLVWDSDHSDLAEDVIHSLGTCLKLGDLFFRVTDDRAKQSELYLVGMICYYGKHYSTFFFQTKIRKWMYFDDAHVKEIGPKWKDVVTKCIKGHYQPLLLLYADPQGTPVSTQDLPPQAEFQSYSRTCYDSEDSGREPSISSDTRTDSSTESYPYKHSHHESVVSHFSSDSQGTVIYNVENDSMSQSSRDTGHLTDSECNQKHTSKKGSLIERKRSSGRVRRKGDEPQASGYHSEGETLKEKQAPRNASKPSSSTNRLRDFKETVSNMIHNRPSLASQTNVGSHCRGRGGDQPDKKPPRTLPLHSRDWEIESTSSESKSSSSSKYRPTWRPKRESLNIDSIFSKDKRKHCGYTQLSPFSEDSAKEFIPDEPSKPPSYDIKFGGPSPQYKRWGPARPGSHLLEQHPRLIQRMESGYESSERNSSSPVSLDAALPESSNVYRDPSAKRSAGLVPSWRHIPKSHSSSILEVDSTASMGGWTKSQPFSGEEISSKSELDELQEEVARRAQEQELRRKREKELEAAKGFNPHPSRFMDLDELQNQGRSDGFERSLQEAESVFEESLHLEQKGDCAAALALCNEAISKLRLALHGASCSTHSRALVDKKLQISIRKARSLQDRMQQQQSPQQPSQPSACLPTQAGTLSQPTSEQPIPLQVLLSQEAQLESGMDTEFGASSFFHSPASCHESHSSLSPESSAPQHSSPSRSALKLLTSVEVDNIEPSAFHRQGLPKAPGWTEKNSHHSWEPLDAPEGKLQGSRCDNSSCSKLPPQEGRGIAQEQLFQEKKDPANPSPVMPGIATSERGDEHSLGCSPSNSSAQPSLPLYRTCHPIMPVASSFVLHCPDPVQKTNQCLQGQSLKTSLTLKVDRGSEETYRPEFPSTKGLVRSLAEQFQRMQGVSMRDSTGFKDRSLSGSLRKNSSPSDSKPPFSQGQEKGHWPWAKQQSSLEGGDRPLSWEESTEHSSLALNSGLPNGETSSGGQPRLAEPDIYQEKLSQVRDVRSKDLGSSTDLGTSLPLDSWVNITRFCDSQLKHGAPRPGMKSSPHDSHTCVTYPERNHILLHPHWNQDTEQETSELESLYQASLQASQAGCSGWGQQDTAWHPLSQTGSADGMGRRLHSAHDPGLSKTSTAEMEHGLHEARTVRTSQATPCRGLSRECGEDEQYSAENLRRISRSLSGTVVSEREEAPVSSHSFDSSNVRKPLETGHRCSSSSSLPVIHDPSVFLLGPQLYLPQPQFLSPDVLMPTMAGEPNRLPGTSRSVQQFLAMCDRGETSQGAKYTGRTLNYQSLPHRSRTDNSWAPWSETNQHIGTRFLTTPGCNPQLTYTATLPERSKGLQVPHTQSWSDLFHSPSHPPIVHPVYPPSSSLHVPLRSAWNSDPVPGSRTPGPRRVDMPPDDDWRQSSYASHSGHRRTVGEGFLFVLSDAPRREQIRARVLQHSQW
In test [7] the target is USP7 (UniProt Q93009). In outline:
as §1

Test [8] addresses T5, USP8 (UniProt P40818).
T5 sequence (whole entry): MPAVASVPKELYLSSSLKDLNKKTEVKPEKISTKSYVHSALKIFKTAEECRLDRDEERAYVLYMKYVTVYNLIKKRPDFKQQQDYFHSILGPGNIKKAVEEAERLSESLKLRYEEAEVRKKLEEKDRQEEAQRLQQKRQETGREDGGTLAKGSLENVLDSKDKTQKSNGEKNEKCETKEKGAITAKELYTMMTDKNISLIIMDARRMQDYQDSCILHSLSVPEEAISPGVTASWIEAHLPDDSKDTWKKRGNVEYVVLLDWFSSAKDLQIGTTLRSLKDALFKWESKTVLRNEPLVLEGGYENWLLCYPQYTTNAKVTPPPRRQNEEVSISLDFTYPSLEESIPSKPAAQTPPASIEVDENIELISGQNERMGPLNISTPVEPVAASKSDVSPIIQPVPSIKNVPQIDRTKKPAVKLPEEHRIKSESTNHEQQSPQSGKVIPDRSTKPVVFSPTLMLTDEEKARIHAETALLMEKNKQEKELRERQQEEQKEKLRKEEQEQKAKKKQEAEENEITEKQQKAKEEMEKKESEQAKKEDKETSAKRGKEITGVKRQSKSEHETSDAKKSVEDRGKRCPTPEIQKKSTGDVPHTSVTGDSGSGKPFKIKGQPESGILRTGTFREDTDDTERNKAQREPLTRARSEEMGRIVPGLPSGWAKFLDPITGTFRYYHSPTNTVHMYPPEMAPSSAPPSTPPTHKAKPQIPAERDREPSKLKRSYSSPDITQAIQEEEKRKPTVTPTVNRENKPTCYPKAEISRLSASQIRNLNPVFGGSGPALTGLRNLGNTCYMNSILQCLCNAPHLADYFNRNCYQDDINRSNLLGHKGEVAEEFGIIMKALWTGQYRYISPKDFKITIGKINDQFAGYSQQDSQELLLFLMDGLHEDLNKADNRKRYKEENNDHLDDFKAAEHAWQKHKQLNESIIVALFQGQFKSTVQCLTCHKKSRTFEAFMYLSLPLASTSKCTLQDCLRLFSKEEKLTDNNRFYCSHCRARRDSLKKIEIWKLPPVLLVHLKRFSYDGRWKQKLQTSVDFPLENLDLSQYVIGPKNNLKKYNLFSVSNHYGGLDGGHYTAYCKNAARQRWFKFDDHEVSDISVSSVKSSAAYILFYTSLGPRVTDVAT
In a few lines: as §1

Test [9] has as its target USP9X (UniProt Q93008). In a few lines: as §1
For test [10], the target named is UniProt O00487. In a few lines:
as §1

Unmarked numbers belong to inactive results.

Sequence of USP7 (Q93009 whole entry, looked up): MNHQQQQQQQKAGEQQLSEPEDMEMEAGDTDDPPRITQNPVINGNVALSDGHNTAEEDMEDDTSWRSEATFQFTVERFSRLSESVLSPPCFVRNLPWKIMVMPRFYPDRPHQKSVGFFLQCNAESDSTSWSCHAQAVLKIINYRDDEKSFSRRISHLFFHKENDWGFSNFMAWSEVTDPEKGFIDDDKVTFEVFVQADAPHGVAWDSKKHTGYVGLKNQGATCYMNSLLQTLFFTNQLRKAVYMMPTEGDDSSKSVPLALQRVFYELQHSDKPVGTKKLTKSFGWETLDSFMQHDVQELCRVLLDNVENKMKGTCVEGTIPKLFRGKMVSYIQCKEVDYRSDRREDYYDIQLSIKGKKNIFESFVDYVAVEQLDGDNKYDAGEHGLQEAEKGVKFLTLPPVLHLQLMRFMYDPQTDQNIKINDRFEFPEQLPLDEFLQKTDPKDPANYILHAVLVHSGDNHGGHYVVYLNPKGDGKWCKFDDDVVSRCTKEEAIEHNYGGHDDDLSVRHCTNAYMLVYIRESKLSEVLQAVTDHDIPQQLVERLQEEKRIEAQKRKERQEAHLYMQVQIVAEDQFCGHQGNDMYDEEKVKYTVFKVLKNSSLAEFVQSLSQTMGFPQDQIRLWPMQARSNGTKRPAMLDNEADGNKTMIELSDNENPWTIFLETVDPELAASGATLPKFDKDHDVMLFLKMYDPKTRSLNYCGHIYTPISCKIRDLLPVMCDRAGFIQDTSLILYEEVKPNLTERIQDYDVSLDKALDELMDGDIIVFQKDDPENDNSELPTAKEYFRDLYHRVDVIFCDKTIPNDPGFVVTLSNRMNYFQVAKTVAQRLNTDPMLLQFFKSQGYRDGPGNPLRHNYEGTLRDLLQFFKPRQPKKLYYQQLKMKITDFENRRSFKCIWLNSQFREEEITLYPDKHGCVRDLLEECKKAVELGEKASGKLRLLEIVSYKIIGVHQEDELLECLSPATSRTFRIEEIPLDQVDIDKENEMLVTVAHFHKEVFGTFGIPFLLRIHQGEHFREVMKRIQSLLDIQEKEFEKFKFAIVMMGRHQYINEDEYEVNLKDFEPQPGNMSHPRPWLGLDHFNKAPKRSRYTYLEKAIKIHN
Sequence of UniProt O00487 (O00487 whole entry): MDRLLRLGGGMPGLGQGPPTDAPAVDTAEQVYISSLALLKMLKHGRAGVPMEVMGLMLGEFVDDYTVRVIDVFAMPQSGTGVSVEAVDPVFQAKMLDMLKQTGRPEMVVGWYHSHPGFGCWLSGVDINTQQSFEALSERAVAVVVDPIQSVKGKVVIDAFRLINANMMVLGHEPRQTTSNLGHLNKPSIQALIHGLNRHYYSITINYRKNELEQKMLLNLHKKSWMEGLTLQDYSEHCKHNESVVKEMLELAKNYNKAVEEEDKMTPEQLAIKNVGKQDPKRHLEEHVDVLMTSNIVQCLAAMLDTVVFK
Sequence of USP46 (P62068 whole entry): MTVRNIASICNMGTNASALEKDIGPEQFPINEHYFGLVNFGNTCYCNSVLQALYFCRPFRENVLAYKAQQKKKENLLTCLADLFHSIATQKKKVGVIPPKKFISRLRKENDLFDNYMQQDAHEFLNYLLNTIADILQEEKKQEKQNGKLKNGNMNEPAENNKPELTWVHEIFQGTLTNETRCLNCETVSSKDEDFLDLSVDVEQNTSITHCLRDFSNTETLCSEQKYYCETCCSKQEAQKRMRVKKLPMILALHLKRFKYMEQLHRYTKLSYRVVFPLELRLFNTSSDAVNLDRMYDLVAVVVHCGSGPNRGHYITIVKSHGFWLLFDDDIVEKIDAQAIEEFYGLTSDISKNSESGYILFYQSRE

Take `Cc1ccc(N(C(=O)CCl)C2C=CS(=O)(=O)C2)cc1` (stereo not given): the “log2 ratio of Biotin-Ahx-Ub-VS probe labelling” value in test [1] was 0.262; in test [2], -0.055; in [3], -1.11 (active); in test [4], -0.839; in test [5], 0.431; in test [6], -0.495. Moreover, the “log2 ratio of Biotin-Ahx-Ub-VS probe labelling” value was -1.19 (active) in [7], 0.108 in test [8], 0.0636 in test [9] and 0.0368 in test [10].
